# Assay results reported in PubChem BioAssay AID1159580 (chemical genetic matrix, 2015).
# “And” between values parts separate entries of the source, which are not always exact repeats. Identical values can stand only once. Hit rate of the full screen: of about 5,500 compounds, about 2,000 (36%) were called active. About 18% were inconclusive and are not listed. The list shows a part of the results. A number with no mark means an inactive call. No stated cut-off is given here; in the data, active means normalized growth mostly below about 0.91 (no sharp cut-off); inconclusive means no clear call, values can overlap the other calls; inactive means mostly above about 0.92.
# Assay: chemical genetic growth profiling, strain panel (AID 1159580);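 further: tested at 20 µM; growth read once vehicle control cultures reached saturation at 30 °C; 1 = growth at the plate median or of vehicle wells; lower values mean less growth of the strain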
# Settings: S. cerevisiae deletion strains, growth OD
smiles,measurement,setting,value
O=C1C=CC(=O)c2c(O)cccc21,normalized growth,"locus YAL021C, strain ccr4, active compounds read low",1.01
same,normalized growth,"locus YAL026C, strain drs2, active compounds read low",0.951
same,normalized growth,"locus YAL030W, strain snc1, active compounds read low",0.965
same,normalized growth,"locus YBL061C, strain skt5, active compounds read low",0.976
same,normalized growth,"locus YBR009C, strain hhf1, active compounds read low",0.966
same,normalized growth,"locus YBR021W, strain FUR4, active compounds read low",1.09
same,normalized growth,"locus YBR023C, strain chs3, active compounds read low",0.973
same,normalized growth,"locus YBR171W, strain sec66, active compounds read low",1
same,normalized growth,"locus YBR229C, strain ROT2, active compounds read low",0.955
same,normalized growth,"locus YBR231C, strain swc5, active compounds read low",0.876 (active)
same,normalized growth,"locus YBR279W, strain paf1, active compounds read low",0.974
same,normalized growth,"locus YCL011C, strain gbp2, active compounds read low",0.978
same,normalized growth,"locus YCL016C, strain dcc1, active compounds read low",0.975
same,normalized growth,"locus YCL029C, strain bik1, active compounds read low",0.983
same,normalized growth,"locus YCL069W, strain vba3, active compounds read low",0.971
same,normalized growth,"locus YCR088W, strain abp1, active compounds read low",0.981
same,normalized growth,"locus YDL005C, strain med2, active compounds read low",1
same,normalized growth,"locus YDL035C, strain GPR1, active compounds read low",0.993
same,normalized growth,"locus YDL040C, strain nat1, active compounds read low",1
same,normalized growth,"locus YDL074C, strain BRE1, active compounds read low",1.02
same,normalized growth,"locus YDL101C, strain DUN1, active compounds read low",0.966
same,normalized growth,"locus YDL134C, strain PPH21, active compounds read low",0.967
same,normalized growth,"locus YDL185W, strain tfp1, active compounds read low",0.961
same,normalized growth,"locus YDL192W, strain arf1, active compounds read low",0.972
same,normalized growth,"locus YDR001C, strain nth1, active compounds read low",0.991
same,normalized growth,"locus YDR069C, strain doa4, active compounds read low",0.956
same,normalized growth,"locus YDR101C, strain arx1, active compounds read low",1.03
same,normalized growth,"locus YDR137W, strain rgp1, active compounds read low",0.708 (active)
same,normalized growth,"locus YDR159W, strain sac3, active compounds read low",0.838 (active)
same,normalized growth,"locus YDR162C, strain NBP2, active compounds read low",0.912
same,normalized growth,"locus YDR195W, strain ref2",1.03
same,normalized growth,"locus YDR297W, strain sur2, active compounds read low",1.01
same,normalized growth,"locus YDR318W, strain mcm21, active compounds read low",0.962
same,normalized growth,"locus YDR334W, strain swr1, active compounds read low",0.879 (active)
same,normalized growth,"locus YDR335W, strain msn5, active compounds read low",0.975
same,normalized growth,"locus YDR388W, active compounds read low",0.99
same,normalized growth,"locus YDR392W, strain spt3, active compounds read low",0.596 (active)
same,normalized growth,"locus YDR502C, strain sam2, active compounds read low",1.01
same,normalized growth,"locus YEL003W, strain gim4, active compounds read low",0.969
same,normalized growth,"locus YEL037C, strain rad23, active compounds read low",0.973
same,normalized growth,"locus YEL061C, strain CIN8 (second series), active compounds read low",0.983
same,normalized growth,"locus YEL061C, strain CIN8, active compounds read low",0.982
same,normalized growth,"locus YER015W, strain faa2, active compounds read low",0.956
same,normalized growth,"locus YER016W, strain bim1, active compounds read low",1.02
same,normalized growth,"locus YER110C, active compounds read low",0.972
same,normalized growth,"locus YER111C, strain swi4, active compounds read low",1.13 [resistant] (active)
same,normalized growth,"locus YER155C, strain BEM2 (second series), active compounds read low",0.766 (active)
same,normalized growth,"locus YER155C, strain BEM2, active compounds read low",1
same,normalized growth,"locus YER167W, strain BCK2, active compounds read low",0.984
same,normalized growth,"locus YFR010W, strain ubp6, active compounds read low",0.907
same,normalized growth,"locus YGL078C, strain dbp3, active compounds read low",1.04
same,normalized growth,"locus YGL086W, strain mad1, active compounds read low",1.02
same,normalized growth,"locus YGL167C, strain pmr1, active compounds read low",0.961
same,normalized growth,"locus YGL173C, strain kem1, active compounds read low",0.938
same,normalized growth,"locus YGL227W, strain vid30, active compounds read low",1.04
same,normalized growth,"locus YGL240W, strain doc1, active compounds read low",0.817 (active)
same,normalized growth,"locus YGL248W, strain PDE1, active compounds read low",0.955
same,normalized growth,"locus YGL253W, strain hxk2, active compounds read low",0.979
same,normalized growth,"locus YGR078C, strain PAC10, active compounds read low",0.958
same,normalized growth,"locus YGR135W, strain pre9, active compounds read low",0.966
same,normalized growth,"locus YGR229C, strain SMI1, active compounds read low",0.97
same,normalized growth,"locus YGR252W, strain gcn5, active compounds read low",1.03
same,normalized growth,"locus YHR013C, strain ard1, active compounds read low",0.894
same,normalized growth,"locus YHR027C, strain rpn1, active compounds read low",0.954
same,normalized growth,"locus YHR030C, strain SLT2, active compounds read low",0.993 and 0.875
same,normalized growth,"locus YHR079C, strain IRE1 (second series), active compounds read low",0.997
same,normalized growth,"locus YHR079C, strain IRE1, active compounds read low",0.972
same,normalized growth,"locus YHR094C, strain hxt1, active compounds read low",1
same,normalized growth,"locus YHR129C, strain ARP1, active compounds read low",0.991
same,normalized growth,"locus YHR142W, strain chs7, active compounds read low",0.992
same,normalized growth,"locus YHR200W, strain rpn10, active compounds read low",0.963
same,normalized growth,"locus YIL066C, strain RNR3, active compounds read low",0.965
same,normalized growth,"locus YIL073C, strain SPO22, active compounds read low",0.933
same,normalized growth,"locus YIL125W, strain kgd1, active compounds read low",0.997
same,normalized growth,"locus YIR030C, strain dcg1, active compounds read low",1
same,normalized growth,"locus YJL092W, strain hpr5, active compounds read low",0.987
same,normalized growth,"locus YJL095W, strain BCK1 (second series), active compounds read low",0.946
same,normalized growth,"locus YJL095W, strain BCK1, active compounds read low",0.903 and 0.941
same,normalized growth,"locus YJL115W, strain asf1, active compounds read low",0.969
same,normalized growth,"locus YJL129C, strain trk1, active compounds read low",1.02
same,normalized growth,"locus YJL134W, strain LCB3, active compounds read low",0.984
same,normalized growth,"locus YJL154C, strain vps35, active compounds read low",0.974
same,normalized growth,"locus YJL164C, strain tpk1, active compounds read low",0.953
same,normalized growth,"locus YJL166W, strain qcr8, active compounds read low",0.935
same,normalized growth,"locus YJL168C, strain set2, active compounds read low",0.988
same,normalized growth,"locus YJL187C, strain SWE1 (second series), active compounds read low",0.964
same,normalized growth,"locus YJL187C, strain SWE1, active compounds read low",0.987
